Assay outcomes as filed in PubChem.
Hits are enriched below; roughly 4.3% of the tested compounds scored in any of these assays.
esBAF inh – blocks esBAF chromatin remodeling in mouse ES cells | Bmi1-luciferase knock-in reporter, 24 h; 100% = twice the neutral-well signal | reporter increase, % at 12.5 µM | 350,000 tested, 2% active; in the data active means activation above about 40%; inconclusive means no clear call, values can overlap the other calls;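 further: a rise in the Bmi1 reporter signal indicates esBAF inhibition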
FGF22 binding – binders of recombinant human FGF22 by thermal shift; activity (Tm shift, normalised), % at 9.99 µM; 340,000 tested, 1.5% active; SYPRO orange fluorescence; percent of sucrose octasulfate shift, DMSO zero;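 active means mean Tm shift, scaled 0 neutral to 100 positive control, at about 1.3% or above, every replicate too, limit read from the data; inconclusive means no clear call, values can overlap the other calls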
SMARCA2 act – SMARCA2 function activation, primary screen; activation, % at 9.1 µM; MG213 cells, MMTV-luciferase reporter, dexamethasone, overnight; 370,000 tested, 1% active; in the data active means activation above about 7.8%
MITF act – increases MITF-driven TRPM1 promoter luciferase signal | SK-MEL-5 TRPM1-promoter luciferase, 24 h; % of positive control, neutral wells = 0 | activation, % at 12.5 µM | 300,000 tested, 0.75% active;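 active means mean activation of at least 80% with every replicate also reaching 80%; inconclusive means mean reaches 80% but some replicate falls short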
MLL AF4-AF9 inh – inhibitors of human MLL-AF4/AF9 interaction; P42568; AlphaScreen, biotin-AF4 peptide binding to FLAG-AF9; inhibition, % at 10 µM; 350,000 tested, 0.47% active;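 active means every replicate reaching a set inhibition limit, whatever the replicate mean, cut at about 25% in these data; inconclusive means mean inhibition reaches that limit but some replicates miss it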
Target sequence (P42568 whole entry, looked up): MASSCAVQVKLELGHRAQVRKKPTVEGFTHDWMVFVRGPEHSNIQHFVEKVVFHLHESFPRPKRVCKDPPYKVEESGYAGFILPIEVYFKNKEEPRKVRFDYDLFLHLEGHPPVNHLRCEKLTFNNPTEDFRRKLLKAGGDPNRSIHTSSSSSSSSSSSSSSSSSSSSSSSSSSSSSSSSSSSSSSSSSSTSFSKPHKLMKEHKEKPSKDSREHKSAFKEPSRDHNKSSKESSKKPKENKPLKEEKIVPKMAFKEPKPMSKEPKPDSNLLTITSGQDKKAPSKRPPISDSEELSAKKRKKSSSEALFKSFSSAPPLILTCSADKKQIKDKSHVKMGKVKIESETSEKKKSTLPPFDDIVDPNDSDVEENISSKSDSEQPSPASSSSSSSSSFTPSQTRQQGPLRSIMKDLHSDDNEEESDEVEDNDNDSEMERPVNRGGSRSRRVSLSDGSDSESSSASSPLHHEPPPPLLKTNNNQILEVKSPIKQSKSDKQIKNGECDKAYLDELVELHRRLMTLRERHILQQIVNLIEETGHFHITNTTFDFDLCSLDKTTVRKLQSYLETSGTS
Wnt bcat act – Wnt/beta-catenin pathway activation; Wnt/beta-catenin reporter cell assay, activator, plate reader; activation, % at 9.35 µM; 300,000 tested, 1.2% active; in the data active means activation above about 30%, passing the limit was not always enough; inconclusive means no clear call, values can overlap the other calls
esBAF Ring1 qPCR – de-represses Ring1 in mouse ESCs, confirming esBAF inhibition; shares compounds with esBAF inh; mouse ESC E14, Ring1 mRNA RT-qPCR fold change; fold change at 33 µM; 550 tested, under 10 active; AID 743176;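 active means Ring1 gene expression raised more than 2-fold over untreated cells in both replicates at either tested dose; inconclusive means only one replicate above 2-fold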;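 further: Ring1 transcript normalised to actin housekeeping signal by TaqMan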
Fgf4 repress – confirmation of esBAF inhibitors: Fgf4 repression in mouse ESCs. 550 tested, 4% active. AID 743177. mouse ESC E14, Fgf4 mRNA qPCR fold change; stronger effect = lower value. Fgf4 expression fold change at 33 µM. shares compounds with esBAF inh;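 active means Fgf4 expression under 0.8 fold of control in both repeat measurements at one or both tested doses; inconclusive means under 0.8 fold in just a single repeat measurement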;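 further: Fgf4 transcript normalised to actin in duplex TaqMan qPCR; cells exposed to compound for 24 h before lysis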
Bmi1 derepress – esBAF inhibition confirmed by Bmi1 de-repression; 550 tested, under 10 active; shares compounds with esBAF inh; fold change at 33 µM; AID 743180; mouse ESE14 ES cells, Bmi1 mRNA qPCR fold; stronger effect = higher value;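 active means Bmi1 expression fold change above 6 at either tested concentration, seen in replicate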
A549 tox SP – kills or reduces viability of A549 cells; shares compounds with esBAF inh; AID 743188; A549 cytotoxicity, plate reader; cell viability change % (negative = cytotoxic), % at 25 µM, hits read low; 550 tested, under 10 active; call rule not given here
HepG2 tox SP – kills or reduces viability of HepG2 cells; shares compounds with esBAF inh; HepG2 cytotoxicity, plate reader; stronger effect = lower value; activity change, negative = inhibition, % at 25 µM; 550 tested, 4% active; AID 743189; in the data active means activity change below about -50%
HEK293 tox SP – kills or reduces viability of HEK293 cells; shares compounds with esBAF inh; HEK293 cytotoxicity, plate reader; activity change, negative = inhibition, % at 25 µM, hits read low; 550 tested, 3% active; AID 743190; in the data active means activity change below about -38%, passing the limit was not always enough
A number is an active result; 0 = inactive; ? = inconclusive; - = not tested or not shown.

SMILES | esBAF inh | FGF22 binding | SMARCA2 act | MITF act | MLL AF4-AF9 inh | Wnt bcat act | esBAF Ring1 qPCR | Fgf4 repress | Bmi1 derepress | A549 tox SP | HepG2 tox SP | HEK293 tox SP
CN(C)c1ccc(N=Cc2nc(-c3ccccc3)oc2OC(=O)c2cccc(Br)c2)cc1 | 63 | - | 0 | 0 | - | - | 0 | 0 | 0 | 0 | 0 | 0
CCc1nnc(NC(=O)c2ccc3c(=O)n4c(nc3c2)CCC4)s1 | 58.7 | 0 | 0 | - | 0 | 0 | 0 | 0 | 0 | 0 | 0 | 0
COc1ccc(-c2nnn(Cc3ccccc3)n2)cc1 | 79 | 0 | 0 | 0 | 0 | 0 | 0 | 0 | 0 | 0 | 0 | 0
Cn1c(-c2ncc(F)cc2F)cc2onc(-c3c(F)cccc3Cl)c2c1=O | 91 | 0 | 0 | 87 | 0 | 40 | 0 | ? | 0 | 0 | 0 | 0
Fc1ccc(Nc2nnc(-c3ccncc3)s2)cc1Cl | 67 | 0 | 0 | - | 0 | 0 | 0 | 0 | 0 | 0 | 0 | 0
C[C@@H]1CN([C@@H](C)CO)C(=O)c2cc(NC(=O)NC3CCCCC3)ccc2O[C@@H]1CN(C)Cc1ccncc1 | 0 | 0 | - | - | 0 | - | - | - | - | - | - | -
COc1ccc(NC(=O)Cc2ccccc2)cn1 | 0 | 0 | 0 | 0 | 0 | 0 | - | - | - | - | - | -
COC(=O)c1sccc1NC(=O)c1cccnc1 | 0 | - | 0 | - | - | 0 | - | - | - | - | - | -
O=C(Cc1ccncc1)Nc1ccc2c(c1)[C@@H]1C[C@H](CC(=O)N3CCOCC3)O[C@@H](CO)[C@@H]1O2 | 0 | 0 | - | - | - | - | - | - | - | - | - | -
COc1ccc(Cl)c(-c2cc(C(=O)Nc3ccc(F)cc3)[nH]n2)c1 | 69 | 0 | 0 | - | 0 | 0 | 0 | 0 | 0 | 0 | 0 | 0
COc1cccc(NC(=O)N[C@@H]2CC[C@@H](CC(=O)NCc3ccccn3)O[C@H]2CO)c1 | 0 | 0 | - | - | 0 | - | - | - | - | - | - | -
CNC(=O)c1ccc(-c2ccccc2)s1 | 58 | - | 0 | 0 | - | 0 | 0 | ? | 0 | 0 | 0 | 0
Fc1ccc2cc(-c3ccsc3)ncc2c1 | 59.9 | 0 | 0 | 0 | - | 36.3 | 0 | 0 | 0 | 0 | 0 | 0
CC(=O)c1ccc(NC(=O)C2CC(=O)N(Cc3ccccc3)C2)cc1 (stereo not drawn) | 56 | - | 0 | 0 | - | - | 0 | 0 | 0 | 0 | 0 | 0
CN1C(=O)c2cc(NC(=O)Cc3ccccc3)ccc2OC[C@H]2O[C@@H](CC(=O)NC3CCC3)CC[C@@H]21 | 0 | 0 | - | - | 0 | - | - | - | - | - | - | -
Cc1cc(N2CCOCC2)nc2ccc(NC(=O)CCC(=O)N3CCN(c4ccccc4F)CC3)cc12 | 74.1 | 0 | 0 | 119.6 | 0 | 0 | 0 | 0 | 0 | 0 | 0 | 0
Cc1csc(NC(=O)Nc2ccc(Cl)cc2)n1 | 60 | - | 0 | 0 | - | 0 | 0 | 0 | 0 | 0 | 0 | 0
CC(=O)N(/N=C1\Sc2ccccc2C1=O)c1ccccc1 | 81.1 | - | 0 | - | - | - | 0 | - | 0 | 0 | 0 | 0
CO[C@@H]1CN(C)C(=O)c2ccc(NC(=O)Nc3ccccc3F)cc2OC[C@@H](C)N(Cc2ccccc2F)C[C@H]1C | 0 | 0 | - | - | 0 | - | - | - | - | - | - | -
O=C(Nc1nc2ncccn2c1-c1ccc(F)c(F)c1)c1ccccc1 | - | - | 0 | - | - | - | - | - | - | - | - | -
C[C@@H]1CN([C@H](C)CO)C(=O)CCCn2nncc2CO[C@@H]1CN(C)C(=O)Nc1ccc2c(c1)OCCO2 | 0 | 0 | - | - | 0 | - | - | - | - | - | - | -
COc1ccc(-n2c(COc3ccc(C)cc3)nnc2SCC(=O)O)cc1 | 0 | 0 | 0 | 0 | 0 | 0 | - | - | - | - | - | -
CN1C(=O)c2cc(NC(=O)Cc3cccs3)ccc2OC[C@H]2O[C@H](CC(=O)NCC3CCCCC3)CC[C@H]21 | 0 | 0 | - | - | 0 | - | - | - | - | - | - | -
CC(C)CN1C(=O)c2ccc(NC(=O)c3cccs3)cc2C1=O | 63 | - | 0 | ? | - | - | 0 | 0 | 0 | 0 | 0 | 0
